# PLK1 PBD inh = blocks phosphopeptide binding to human PLK1 polo-box domain; Plk1 PBD binding of FITC phosphopeptide, fluorescence polarization; 2.8% of 360,000 active; P53350; AID 720504; Potency, µM, without a hit: max response, negative = inhibition, usual class: inhibitors; further: series mostly up to about 57 µM; nearly all actives have a fitted effect of over 65% in size
# ALOX12 inh = inhibitors of human 12S-lipoxygenase ALOX12; P18054; purified 12hLO, xylenol orange hydroperoxide absorbance; Potency, µM (highest dose often 108 µM), inactives show top-dose activity change, negative = inhibition, hits mostly inhibitors; 1.1% of 580,000 active; AID 1671190
# Target sequence (P18054 whole entry, looked up): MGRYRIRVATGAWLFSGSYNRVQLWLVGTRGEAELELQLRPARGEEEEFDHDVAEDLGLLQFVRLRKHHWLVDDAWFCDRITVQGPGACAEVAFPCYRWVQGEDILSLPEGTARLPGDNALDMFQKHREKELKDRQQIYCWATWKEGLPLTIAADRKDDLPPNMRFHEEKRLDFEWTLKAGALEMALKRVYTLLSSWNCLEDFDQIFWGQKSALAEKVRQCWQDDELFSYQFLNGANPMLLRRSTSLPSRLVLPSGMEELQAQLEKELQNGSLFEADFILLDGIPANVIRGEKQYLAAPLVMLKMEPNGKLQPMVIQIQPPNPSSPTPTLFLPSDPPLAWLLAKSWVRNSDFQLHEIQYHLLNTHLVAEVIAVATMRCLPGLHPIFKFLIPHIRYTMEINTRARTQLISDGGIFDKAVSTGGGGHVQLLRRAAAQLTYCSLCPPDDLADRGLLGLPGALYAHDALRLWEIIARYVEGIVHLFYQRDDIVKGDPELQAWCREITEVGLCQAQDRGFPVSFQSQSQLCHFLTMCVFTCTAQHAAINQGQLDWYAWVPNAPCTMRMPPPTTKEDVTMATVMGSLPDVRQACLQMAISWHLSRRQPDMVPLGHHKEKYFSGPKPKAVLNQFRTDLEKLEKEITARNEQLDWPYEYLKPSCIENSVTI
#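 Purified human 12hLO at 150 nM in 25 mM Hepes, 0.01% Triton X-100, pH 7.0, preincubated 15 min at room temperature with compound. Reaction started with 40 uM arachidonic acid, 30 min at room temperature. Hydroperoxide measured by Fe-xylenol orange, 573/405 nm absorbance ratio.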
# VDR inhibitor = vitamin D3 receptor (human) inhibition | P11473 | VDR-SRC2-3 peptide fluorescence polarization, 2 h | Potency, µM, without a hit: max response, negative = inhibition, most hits filed as inhibitors | 0.93% of 400,000 active
#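 Fluorescence polarization assay measuring small-molecule disruption of VDR binding to the coregulator peptide SRC2-3. Compounds were pin-transferred (23 nl) into the reagent mix and incubated 2 h at room temperature before reading.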
# Sfp PPTase inh = inhibitors of Bacillus subtilis Sfp phosphopantetheinyl transferase; Biochemical Sfp PPTase activity, qHTS; Potency, µM, for the others: largest response in the series, negative = inhibition, most hits filed as inhibitors; AID 1490; Q9F4F7; 3.5% of 310,000 active;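 further: the enzyme is Sfp with the accession as filed and its product quenches rhodamine fluorescence; 0% = enzyme reaction without inhibitor and -100% = no enzyme wells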
#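 Buffer: 50 mM Hepes-Na pH 7.6, 10 mM MgCl2, 0.01% Nonidet P-40, 0.01% BSA. Enzyme 15 nM, pre-exposed to compound 15 min; substrates then added and fluorescence change tracked over 30 min.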
# Active calls of the source: *; u = inconclusive; x = no result shown; ! = a repeat was not active; [ ] = dose if it differs, or a comment. Hits are enriched below; roughly 4.2% of the tested compounds scored in any of these assays. The call rests on the fitted dose curve; in most records, active means well fitted curve in the direction sought with a large enough effect; inconclusive means small, poorly fitted or top-dose-only effect, or another doubt; inactive means no such curve, though single readings can be large; an effect the other way counts as inactive or inconclusive. Unless noted, on the % scale 0 is the no-effect control and ±100 the full control effect; potency means the concentration at half of the fitted maximal effect.
SMILES,PLK1 PBD inh,ALOX12 inh,VDR inhibitor,Sfp PPTase inh
CS(=O)(=O)N1CCN(c2ccccc2NC(=S)NC(=O)c2cccs2)CC1,-7%,35µM*,18%,18%
Cc1cc(C)cc(C(=O)N2CC(=O)Nc3ccccc32)c1,-5%,-23%,-9%,4%
O=c1nc(N/N=C/c2c[nH]c3ccccc23)cn[nH]1,-5%,13%,4%,50µM*
Cc1oc(-c2ccccc2)nc1CC(=O)Nc1cc(F)ccc1F,x,-6%,x,x
Clc1ccccc1/C=N/c1cc(-c2ccccc2)nn1-c1ccccc1,17µM*,0%,u,-13%
CC(=O)[C@@H]1[C@@H]2C(=O)N(c3ccccc3F)C(=O)[C@@H]2[C@H]2c3ccccc3C=NN12,-9%,u,-14%,-12%
CCc1ccc(S(=O)(=O)/N=C2\C=C(NS(=O)(=O)c3ccccc3)C(=O)c3ccccc32)cc1,21µM*,u,u,-6%
COc1ccc2c(c1)n([O-])c1c([n+]2=O)CCC1,-17%,x,-20%,-12%
CC1CCC(NC(=O)c2ccc(CN3C(=O)NC4(CCS(=O)(=O)CC4)C3=O)cc2)CC1 (configuration not stated),x,-6%,x,x
Cc1cc(N2CCCN(c3nccc(-c4c(C)nn(C)c4C)n3)CC2)ccn1,x,62%,x,x
Cc1cc(=O)nc2c3ccccc3n(CC(=O)NCCCN3CCCC3=O)n12,-24%,0%,-20%,9%
CC1(C)CC(=O)C(C=NCCO)=C(O)C1,27µM*,16%,-16%,27%
CC1(C)CC2(CC(c3ccccc3)c3ccc(O)cc3O2)NC(=S)N1 (configuration not stated),-10%,u,-16%,0%
COc1ccc(NC(=S)NC(=NS(=O)(=O)c2ccc(Cl)cc2)c2ccccc2)cc1,12µM*,32µM*,-19%,x
CCN(CC)C(=O)c1csc(Nc2ccc(C)cc2)n1,-9%,-13%,-4%,20µM*
CCC1(N2CCN(S(=O)(=O)c3ccc4c(c3)CCCC4)CC2)CCN(C(=O)C(C)C)C1 (configuration not stated),x,22µM*,x,x
Cc1ccc(C(=O)O)cc1NC(=S)NC(=O)c1ccc(-c2ccccc2)cc1,u,8.9µM*,-7%,-7%
COC(=O)/C=C/C(=O)Nc1ccc(O)c(Cl)c1,-13%,u,-8%,-19%
Cn1c(SCC(=O)Nc2ccc(F)cc2)nc2c(c1=O)SCC2,-1%,u,-7%,7%
CCC(CC)N1CCN(C(=O)c2cc(OC)c(OC)c(OC)c2)CC1,3%,u,-3%,u
CC1CC(=O)C2=C(C1)Nc1nc3ccccc3n1C2c1cccnc1 (configuration not stated),-14%,44%,-17%,-9%
O=C1/C(=C/c2ccc(Cl)cc2Cl)C(c2ccccc2)Oc2ccccc21 (configuration not stated),x,-3%,x,x
Nc1nc(SCc2ccccc2)sc1C(=O)N1CCCCC1,-1%,0%,x,x
Cc1c(C(=O)c2ccccc2)c(=O)n(C)c(=O)n1C,2%,-4%,-6%,16%
CCC1S/C(=N/N=C/c2cccs2)NC1=O (configuration not stated),-11%,45%,-13%,8%
SMILES,PLK1 PBD inh,ALOX12 inh,VDR inhibitor,Sfp PPTase inh
Cc1ccc(CN2CCCN(C)CC2)c(C)c1,19µM*,-36%,79µM*,-19%
N#Cc1c(-c2ccncc2)cc(-c2ccc(F)cc2)nc1N,-2%,-10%,4%,6%
O=C(CC1CCCCC1)N=C1SC2CS(=O)(=O)CC2N1c1ccccc1 (configuration not stated),27µM*,-1%,-14%,12%
O=C(C1=C(O)C(=O)N(CC2CCCO2)C1c1ccc(Cl)cc1Cl)c1ccco1 (configuration not stated),-11%,40µM*,-1%,-12%
NCCCC[C@H]1NC(=O)[C@H](CCC(=O)O)NC(=O)c2cc([N+](=O)[O-])cc(I)c2OCC[C@@H](C(N)=O)NC1=O,7.5µM*,x,u,5%
S=c1[nH]nc(-c2ccco2)n1/N=C/c1ccccn1,x,x,x,79µM*
COc1ccc(C(=O)COc2ccccc2C#N)cc1,-15%,0%,-17%,16%
CC(=O)CSc1nc2ccccc2s1,27µM*,0%,10%,8%
COc1cccc2c1C(=O)c1c(O)c3c(c(O)c1C2=O)C[C@@](O)(C(C)=O)C[C@@H]3O[C@H]1C[C@H](N)[C@H](O)[C@H](C)O1,u,0%,u,50µM*!
O=C(CCC(=O)N1CCN(c2cccc(Cl)c2)CC1)N1CCN(c2ccccc2)CC1,-10%,u,-18%,12%
CCn1ccnc1CN1CCCC1C(=O)Nc1ccc(-c2cccc(F)c2)cc1 (configuration not stated),x,117%,x,x
CCNc1nc(N)c(C(=O)C23CC4CC(CC(C4)C2)C3)s1,0%,1%,-3%,u
CN(C(=O)COC(=O)c1cccnc1Nc1ccccc1F)C1CCS(=O)(=O)C1 (configuration not stated),-13%,-9%,11%,7%
O=C(O)c1ccc(N/N=C/c2ccc(OC(=O)c3ccccc3Cl)cc2)cc1,30µM*,u,-8%,-7%
COC(=O)c1cccc(NC(=O)CN2CCN(Cc3ccccc3)CC2)c1,-4%,46%,3%,17%
CCOc1cc(CNc2ccc3c(c2)CCC3)ccc1O,u,-17%,-10%,14%
Cc1ccc(C)c(S(=O)(=O)NCc2ccncc2)c1,-3%,2%,-11%,13%
O=C(CCCc1ccccn1)c1ccccc1,-3%,-12%,9%,x
COc1cc2cc(C(c3nnnn3Cc3ccc(F)cc3)N3CCCCCC3)c(=O)[nH]c2cc1OC (configuration not stated),-14%,u,-9%,-10%
COc1cccc(NC(=O)COC(=O)CC2CC3CCC2C3)c1 (configuration not stated),-20%,290%,32%,x
Cn1nc(C(=O)N2CCN(C(=O)N3CC4CC(C3)[C@H]3CCCC(=O)N3C4)CC2)c2ccccc21 (some centres not stated),x,66%,x,x
COc1ccc(/C=C2\SC(=O)N=C2N)cc1,-5%,-12%,0%,-3%
CCOC(=O)COn1c(=O)c(-c2ccco2)[n+]([O-])c2ccccc21,-23%,-6%[57.4 µM],-16%,25µM*
O=S(=O)(c1ccccc1F)N1CCC(Oc2ccc(-n3cnnn3)cc2)CC1,0%,u,-11%,5%
O=C(Nc1nc2c(s1)CCCC2)c1ccc2ncsc2c1,-13%,u,-9%,25µM*
SMILES,PLK1 PBD inh,ALOX12 inh,VDR inhibitor,Sfp PPTase inh
CCOC(=O)[C@@H](N)CS,x,x,40µM*,28µM*
O=C1CCC(C(=O)OCC(=O)c2ccccc2)N1 (configuration not stated),27µM*,8%,u,10%
Cc1cc(O)c(C=O)c2c1C(=O)Oc1c(COC(=O)/C=C/C(=O)O)c(O)c(C(=O)O)c(C)c1O2,x,x,6.3µM*,-52%
CCOc1ccc(C(=O)NCc2ccncc2)cc1,-7%,-1%,8%,-2%
Oc1ccc(Nc2nc(-c3ccccc3F)nc3ccccc23)cc1,-2%,18µM*!,16%,10%
CCn1c(C)cc(C(=O)CSc2nc3cc([N+](=O)[O-])ccc3o2)c1C,x,3%,x,x
